Reference: PubChem BioAssay (EPA / NIEHS)
Values joined by “and” are separate entries in the source; they are usually repeats but may differ in a detail not shown here. Identical values can stand only once. Some compounds were tested as several samples or in several runs, with calls that do not always agree. Active and inactive are the calls of the source. How the source made its calls: active means hit-call score of the fitted dose curve at least 0.9, where 1 is the maximum; inactive means score below 0.9.

What was measured:
[1] = APR_HepG2_CellLoss_72hr: Apredica 72-hour HepG2 Assay for Cell Loss (AID 2282915); conditions: high-content imaging
In short: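 Cell number comes from Hoechst 33342-labelled nuclei, imaged at 20x after 3.7% formaldehyde fixation. Dosing was 0.39–200 uM, ten concentrations in duplicate, 0.5% DMSO final, for 72 h. Bidirectional fit relative to DMSO baseline.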

[2] = APR_HepG2_P-H2AX_72hr: Apredica 72-hour HepG2 Assay for H2AX Phosphorylation (AID 2282916); conditions: imaging, actives raise or lower the signal;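 further: phospho-histone H2A.x immunostain intensity per cell marking DNA damage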
In short: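 Readout: phospho-H2A.x immunofluorescence (FITC secondary) plus Hoechst nuclear stain, high-content imaging at 20x, six fields/well. HepG2, 72 hr compound exposure, 0.39–200 uM, final DMSO 0.5% v/v. Gain or loss fitted relative to DMSO baseline.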

[3] = APR_HepG2_MitoticArrest_72hr: Apredica 72-hour HepG2 Assay for Mitotic Arrest (AID 2282918); conditions: high-content imaging, actives raise or lower the signal
In short: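 Mitotic arrest in HepG2 is scored from phospho-histone H3 staining after 72 hr dosing across 0.39–200 uM, with DMSO at 0.5% v/v. Nuclei are identified by Hoechst 33342 and fluorescence intensity is quantified per cell.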

[4] = APR_HepG2_MicrotubuleCSK_72hr: Apredica 72-hour HepG2 Assay for Microtubule CSK Stabilty (AID 2282919); conditions: HepG2 microtubule cytoskeleton, high-content imaging, actives raise or lower the signal
In short: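 High-content imaging of alpha-tubulin staining in fixed HepG2 cells after 72 hr treatment with ten concentrations from 0.39 to 200 uM (0.5% DMSO). Fitting was bidirectional against DMSO; taxol served as positive control.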

[5] = APR_HepG2_P-H2AX_24hr: Apredica 24-hour HepG2 Assay for H2AX Phosphorylation (AID 2282920); conditions: high-content imaging, actives raise or lower the signal
In short: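 Signal comes from a FITC-labeled secondary detecting phospho-histone H2A.x in fixed HepG2 cells, quantified by automated imaging at 20x. Dosing ran 24 hr across 0.39–200 uM with 0.5% v/v DMSO.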

[6] = APR_HepG2_StressKinase_72hr: Apredica 72-hour HepG2 Assay for Stress Kinase (AID 2282921); conditions: HepG2 stress kinase (phospho-c-Jun) imaging, actives raise or lower the signal
In short: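 Phospho-c-Jun immunofluorescence measured by high-content imaging at 20x, six fields per well; bidirectional curve fitting against DMSO as baseline. Dosing: 0.39–200 uM, 72 h, 0.5% DMSO final.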

[7] = APR_HepG2_StressKinase_24hr: Apredica 24-hour HepG2 Assay for Stress Kinase (AID 2282922); conditions: HepG2 stress kinase (phospho-c-Jun) imaging, actives raise or lower the signal
In short: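 High-content imaging of phospho-c-Jun immunofluorescence in fixed, permeabilized HepG2 cells after 24 h dosing. Ten concentrations, 0.39 to 200 uM, run in duplicate at 0.5% v/v DMSO; gain or loss of signal versus DMSO.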

[8] = APR_HepG2_MitoMass_72hr: Apredica 72-hour HepG2 Assay for Mitochondrial Mass (AID 2282924); conditions: high-content imaging, actives raise or lower the signal;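 further: MitoTracker Red CMXRos stain intensity per cell imaged as mitochondrial mass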
In short: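 Readout is imaged MitoTracker Red (250 nM, 30 min, pre-fixation) signal, fitted bidirectionally against DMSO baseline. Human HepG2 liver cells received compound 0.39–200 uM in duplicate for 72 hr, final DMSO 0.5%.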

[9] = APR_HepG2_MitoMembPot_72hr: Apredica 72-hour HepG2 Assay for Mitochondrial Membrane Potential (AID 2282917); conditions: imaging, actives raise or lower the signal
In short: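 Membrane potential read by MitoTracker Red CMXRos (250 nM, 30 min, pre-fixation) fluorescence imaging of HepG2 after 72 hr exposure. Ten concentrations, 0.39–200 uM, duplicate wells, 0.5% DMSO; fitted in both directions against DMSO baseline.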

[10] = APR_HepG2_p53Act_72hr: Apredica 72-hour HepG2 Assay for p53 Activation (AID 2282923); conditions: high-content imaging, actives raise or lower the signal;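 further: average cellular p53 protein immunofluorescence intensity in HepG2 cells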
In short: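 Readout: p53 immunofluorescence quantified by automated high-content imaging at 20x, six fields per well, nuclei located via Hoechst. Dosing ran 72 hr over ten concentrations from 0.39 to 200 uM; bidirectional curve fitting against DMSO baseline.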

Measured: AC50

N#CN
not listed: [9] | [10]
inactive: all other assays above

CC[C@H](C)[C@H]1O[C@]2(C=C[C@@H]1C)C[C@@H]1C[C@@H](C/C=C(\C)[C@@H](O[C@H]3C[C@H](OC)[C@@H](O[C@H]4C[C@H](OC)[C@@H](O)[C@H](C)O4)[C@H](C)O3)[C@@H](C)/C=C/C=C3\CO[C@@H]4[C@H](O)C(C)=C[C@@H](C(=O)O1)[C@]34O)O2 (tested in a mixture with another compound)
not listed: [1]
inactive: all other assays above

COC(=O)c1ccccc1S(=O)(=O)NC(=O)Nc1nc(C)nc(OC)n1
not listed: [1]
inactive: all other assays above

Cc1[nH]c(=O)n(C(C)(C)C)c(=O)c1Cl
not listed: [10]
inactive: all other assays above

O=C(Nc1ccccc1)Nc1cnns1
active: [1] 90.8 µM | [2] 93.6 µM | [3] 91.6 µM | [4] 78 µM
not listed: [9]
inactive: all other assays above

CNC(=O)Oc1cccc(N=CN(C)C)c1
active: [2] 107 µM | [5] 106 µM
not listed: [1]
inactive: all other assays above

COP(=O)(OC)OC=C(Cl)Cl
active: [1] 78 µM | [5] 76.2 µM
not listed: [9] | [10]
inactive: all other assays above

OCCOc1ccccc1
not listed: [1]
inactive: all other assays above

COc1cc(OC)nc(NC(=O)NS(=O)(=O)c2cc(NC=O)ccc2C(=O)N(C)C)n1
not listed: [9]
inactive: all other assays above

CNC(=O)CSP(=S)(OC)OC
not listed: [9] | [10]
inactive: all other assays above

CCS(=O)(=O)c1cccnc1S(=O)(=O)NC(=O)Nc1nc(OC)cc(OC)n1
not listed: [9]
inactive: all other assays above

CC1(c2ccc(Oc3ccccc3)cc2)OC(=O)N(Nc2ccccc2)C1=O (stereo not given)
active: [1] 32.6 µM | [5] 93.2 µM | [10] 121 µM
not listed: [9]
inactive: all other assays above

O=C(O)COc1ccc(Cl)cc1Cl
not listed: [9]
inactive: all other assays above

Oc1cc(Cl)ccc1Oc1ccc(Cl)cc1Cl
active: [2] 24.4 µM and 34.3 µM | [3] 27.9 µM | [4] 98.6 µM and 71.5 µM | [5] 27.9 µM and 45.5 µM | [6] 49.2 µM | [10] 14.9 µM and 16.3 µM | [8] 170 µM
inactive: [2] | [3] | [4] | [5] | [6] | [7] | [10] | [8]

CCOCN(C(=O)CCl)c1c(C)cccc1CC
active: [1] 9.99 µM | [3] 93 µM | [4] 13.9 µM | [5] 30.9 µM
inactive: all other assays above

O=S(=O)(O)C(F)(F)C(F)(F)C(F)(F)C(F)(F)C(F)(F)C(F)(F)C(F)(F)C(F)(F)F
active: [2] 104 µM and 9.71 µM and 107 µM | [4] 111 µM | [5] 108 µM [middle of 4 runs] | [6] 111 µM and 107 µM | [10] 5.6 µM and 106 µM
inactive: [2] | [3] | [4] | [5] | [6] | [7] | [10] | [8]

CCN(CC)C(=O)SCc1ccc(Cl)cc1
not listed: [9]
inactive: all other assays above

CCC(C)(NC(=O)c1cc(Cl)c(C)c(Cl)c1)C(=O)CCl (stereo not given)
not listed: [1]
inactive: all other assays above

Oc1ccc(Cl)cc1Cc1ccccc1
inactive: [2] | [3] | [4] | [5] | [6] | [7] | [10] | [8]
active: [2] 112 µM and 122 µM and 34.5 µM | [4] 111 µM and 62.5 µM | [5] 114 µM [middle of 4 runs] | [6] 113 µM and 122 µM and 34.3 µM | [7] 150 µM and 99 µM | [10] 111 µM and 125 µM | [8] 88 µM

COC(=O)c1ccccc1CS(=O)(=O)NC(=O)Nc1nc(OC)cc(OC)n1
not listed: [9]
inactive: all other assays above

N#Cc1c(Cl)c(Cl)c(Cl)c(C#N)c1Cl
active: [1] 0.452 µM | [5] 0.322 µM
not listed: [9]
inactive: all other assays above

CCC(C)Nc1c([N+](=O)[O-])cc(C(C)(C)C)cc1[N+](=O)[O-] (stereo not given)
active: [1] 64.9 µM | [4] 57.8 µM
not listed: [10]
inactive: all other assays above

COP(=S)(OC)Oc1ccc(SC)c(C)c1
inactive: all assays above

O=C(O)C(F)(F)C(F)(F)C(F)(F)C(F)(F)C(F)(F)C(F)(F)C(F)(F)F
active: [9] 116 µM and 111 µM
not listed: [1]
inactive: all other assays above

O=C(O)CCCOc1ccc(Cl)cc1Cl
inactive: all assays above

COc1nn(CSP(=S)(OC)OC)c(=O)s1
inactive: all assays above

O=S1OCC2C(CO1)C1(Cl)C(Cl)=C(Cl)C2(Cl)C1(Cl)Cl (stereo not given)
active: [4] 117 µM
not listed: [1] | [9]
inactive: all other assays above

CNC(=O)/C=C(\C)OP(=O)(OC)OC
not listed: [1] | [9] | [10]
inactive: all other assays above

CC(C)(C)C(O)C(Oc1ccc(Cl)cc1)n1cncn1 (stereo not given)
active: [8] 98 µM
inactive: [2] | [3] | [4] | [5] | [6] | [7] | [10] | [8]

CCCN(CCC)c1c([N+](=O)[O-])cc(C(F)(F)F)cc1[N+](=O)[O-]
not listed: [1] | [9] | [10]
inactive: all other assays above

O=[N+]([O-])c1c(Cl)c(Cl)c(Cl)c(Cl)c1Cl
not listed: [1]
inactive: all other assays above

CC1(C)C(C=C(Cl)Cl)C1C(=O)OC(C#N)c1ccc(F)c(Oc2ccccc2)c1 (stereo not given)
not listed: [1] | [9]
inactive: all other assays above

Clc1ccccc1-c1nnc(-c2ccccc2Cl)nn1
active: [2] 46.4 µM | [4] 12.8 µM
inactive: [3] | [5] | [6] | [7] | [8]

Cc1cc(C)nc(NC(=O)NS(=O)(=O)c2ccccc2C(=O)OC2COC2)n1
not listed: [1] | [9]
inactive: all other assays above

O=C1c2ccccc2C(=O)N1SC(Cl)(Cl)Cl
not listed: [1] | [9]
inactive: all other assays above

CC(C)N(C(=O)COc1nnc(C(F)(F)F)s1)c1ccc(F)cc1
active: [3] 169 µM | [6] 113 µM
not listed: [1] | [9]
inactive: all other assays above

CCC(C)(C)C(=O)OC1=C(c2ccc(Cl)cc2Cl)C(=O)OC12CCCCC2
not listed: [1] | [9]
inactive: all other assays above

CC(C)(C)C(O)/C(=C\c1ccc(Cl)cc1Cl)n1cncn1 (stereo not given)
active: [4] 175 µM
not listed: [1] | [9]
inactive: all other assays above

CCc1ccc(C(=O)NN(C(=O)c2cc(C)cc(C)c2)C(C)(C)C)cc1
active: [4] 51.7 µM
not listed: [1] | [9]
inactive: all other assays above

CC(C)OC(=O)Nc1cccc(Cl)c1
not listed: [1] | [9]
inactive: all other assays above

COP(=S)(OC)Oc1ccc([N+](=O)[O-])cc1
not listed: [1] | [9]
inactive: all other assays above

CCCN(CCOc1c(Cl)cc(Cl)cc1Cl)C(=O)n1ccnc1
active: [4] 165 µM
not listed: [1] | [9]
inactive: all other assays above

CNC(=O)Oc1ccccc1OC(C)C
not listed: [1] | [9]
inactive: all other assays above

O=C(NC(=O)c1c(F)cccc1F)Nc1ccc(OC(F)(F)C(F)OC(F)(F)F)c(Cl)c1 (stereo not given)
not listed: [1] | [9] | [10]
inactive: all other assays above

CCOC1Oc2ccc(OS(C)(=O)=O)cc2C1(C)C (stereo not given)
not listed: [1] | [10]
inactive: all other assays above

CCOc1nc(NC)nc(NC(=O)NS(=O)(=O)c2ccccc2C(=O)OC)n1
not listed: [1] | [9]
inactive: all other assays above

COC(=O)c1ccccc1S(=O)(=O)NC(=O)N(C)c1nc(C)nc(OC)n1
not listed: [1]
inactive: all other assays above

ClC1C(Cl)C(Cl)C(Cl)C(Cl)C1Cl (stereo not given)
not listed: [1] | [9]
inactive: all other assays above

C[C@H]1[C@H](c2ccc(Cl)cc2)SC(=O)N1C(=O)NC1CCCCC1
active: [4] 44.5 µM
not listed: [1] | [9]
inactive: all other assays above

CN1CSC(=S)N(C)C1
inactive: [3] | [6] | [10]
active: [2] 4.12 µM | [4] 66.4 µM | [5] 21.8 µM | [7] 26.3 µM | [8] 57.2 µM

[2H]C1([2H])[n+]2ccccc2-c2cccc[n+]2C1([2H])[2H]
active: [3] 94.5 µM | [4] 143 µM
not listed: [1] | [9]
inactive: all other assays above

C#CCN1C(=O)COc2cc(F)c(N3C(=O)C4=C(CCCC4)C3=O)cc21
not listed: [1] | [10]
inactive: all other assays above

O=[N+]([O-])/N=C1\NCCN1Cc1ccc(Cl)nc1
not listed: [1] | [9] | [10]
inactive: all other assays above
